According to the supplement of paper PMC3334620:
Over roughly 33,000 sequences, “E-score (-0.5 to 0.5)” has its median near -0.043; the highest 2% begin near 0.37. Shown is part of a subset that was picked to be rich in the highest values.

What follows are sequences tested against T1, Upc2 (UniProt Q12151) (assay: PBM E-score (8-mer binding enrichment) (E-score (-0.5 to 0.5)); higher = stronger / more preferred TF binding). Settings: protein concentration: 200 nM; construct: GST-full length.
T1 sequence: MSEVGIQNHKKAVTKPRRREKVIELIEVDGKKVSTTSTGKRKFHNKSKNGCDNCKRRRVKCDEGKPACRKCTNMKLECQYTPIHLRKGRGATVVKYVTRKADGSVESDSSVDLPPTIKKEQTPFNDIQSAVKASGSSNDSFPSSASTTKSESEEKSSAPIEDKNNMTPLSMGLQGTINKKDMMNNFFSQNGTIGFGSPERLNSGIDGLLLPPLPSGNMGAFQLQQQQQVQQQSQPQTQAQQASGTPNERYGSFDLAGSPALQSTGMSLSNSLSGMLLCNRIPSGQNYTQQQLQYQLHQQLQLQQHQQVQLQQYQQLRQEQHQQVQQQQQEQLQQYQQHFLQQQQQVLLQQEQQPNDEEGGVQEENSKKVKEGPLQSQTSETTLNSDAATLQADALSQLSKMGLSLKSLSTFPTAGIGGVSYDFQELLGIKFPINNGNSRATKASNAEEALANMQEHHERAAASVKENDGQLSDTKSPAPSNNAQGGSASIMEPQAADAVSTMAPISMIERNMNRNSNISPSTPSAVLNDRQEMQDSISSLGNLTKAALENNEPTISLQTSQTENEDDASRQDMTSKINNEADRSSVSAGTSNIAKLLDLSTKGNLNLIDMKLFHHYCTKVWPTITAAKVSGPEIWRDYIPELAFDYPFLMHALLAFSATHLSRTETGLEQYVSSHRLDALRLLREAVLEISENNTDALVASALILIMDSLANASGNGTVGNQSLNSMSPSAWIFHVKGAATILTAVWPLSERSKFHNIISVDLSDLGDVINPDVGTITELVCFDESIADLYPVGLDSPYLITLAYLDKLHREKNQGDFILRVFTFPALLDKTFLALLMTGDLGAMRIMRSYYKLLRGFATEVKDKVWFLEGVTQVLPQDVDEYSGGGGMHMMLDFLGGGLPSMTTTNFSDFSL
Outline: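 The E-score, a modified Wilcoxon-Mann-Whitney statistic, was computed by the Universal PBM Analysis Suite for every ungapped eight-base word pooled with its reverse complement. Scans behind it were normalised with masliner after bound GST-tagged yeast transcription factors were detected with fluorescent anti-GST. The proteins, at about 100-200 nM, had been applied to universal all-10-mer Agilent arrays made double-stranded by primer extension.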

Row | Sequence | PBM E-score
1 | AATAAACT | -0.0754
2 | AACTGTGT | -0.137
3 | CCGTATCG | 0.319
4 | AACTACCT | -0.152
5 | AAATGAAC | 0.118
6 | CCTTACTA | 0.029
7 | CCTTAGCA | -0.336
8 | CATACGTC | 0.215
9 | AGTGGATC | -0.0691
10 | CTGGCTCC | -0.252
11 | CGTTAAAC | 0.411
12 | ACCTGGGA | -0.245
13 | TAGTACAA | 0.00376
14 | CCATCGAA | -0.132
15 | GCAACTGA | 0.0086
16 | CGTATGAC | 0.42
17 | ATTTCAGG | -0.0274
18 | AATCGTAG | 0.241
19 | AATGTCGC | 0.0832
20 | GCCTCGGA | 0.135
21 | ATTTACGA | 0.45
22 | CTTTATAC | 0.303
23 | CTCTACGC | 0.0628
24 | ATTCGTAC | 0.452
25 | CTGGCGAA | -0.174

Row | Sequence | PBM E-score
26 | ATTAAACA | -0.0789
27 | GAACCATA | -0.072
28 | ACTCAGTC | -0.097
29 | AACGACTG | 0.389
30 | ACTCGTCC | -0.141
31 | CAATGGCG | -0.141
32 | AGCCAATC | -0.0383
33 | CGGGATAC | 0.18
34 | AACGACAT | 0.432
35 | GTATCGTA | 0.423
36 | ACGAGCGT | 0.386
37 | GCACGTAC | 0.227
38 | TGCGTACA | 0.318
39 | CACAGGCG | -0.208
40 | ATCAGAGA | -0.167
41 | CGTTAAGA | 0.341
42 | CTTAGATC | -0.0871
43 | CAACAAGC | -0.163
44 | CAGCATAA | -0.0242
45 | GCGTTCCC | 0.0703
46 | GTCGGTTA | 0.337
47 | CTCTGTCC | -0.116
48 | CGCGTAAG | 0.205
49 | AACAAACG | 0.353
50 | GACGACTC | -0.052

Row | Sequence | PBM E-score
51 | CGTTAACA | 0.274
52 | ATCGTTTG | 0.452
53 | ACGAAACA | 0.339
54 | AGCCGTAC | 0.346
55 | GTTAACTA | 0.157
56 | CACGTAAG | 0.105
57 | CTCCCACC | -0.0368
58 | CGTAGTAG | 0.108
59 | ACACTGTA | 0.106
60 | GCTGTGAC | 0.111
61 | AGTCTTTC | -0.0324
62 | AAAATACG | 0.346
63 | ACAGCGCT | 0.128
64 | CAATACGC | 0.0949
65 | GGTTTGCA | 0.0633
66 | ACCACTGG | -0.0523
67 | ACGGTACC | 0.0672
68 | CCTCGTCC | -0.3
69 | AAACGTAT | 0.328
70 | ACCAGAAT | -0.00733
71 | AAAGTGTT | 0.0836
72 | GGGAGCAA | -0.11
73 | ATCACAGA | -0.155
74 | ACACGGAG | -0.0181
75 | ACGAGTCA | 0.249

Row | Sequence | PBM E-score
76 | AGTTCAGC | -0.205
77 | ATCAATCA | 0.0322
78 | TAACGAGA | 0.391
79 | CACGACAC | 0.114
80 | ATACGATA | 0.472
81 | CCTATACG | 0.487
82 | AGGTGCTG | -0.387
83 | AACGACAC | 0.428
84 | CCCCTTTA | -0.129
85 | AAGGTACT | 0.00877
86 | AGTTCGTG | 0.158
87 | AACGCGAA | 0.23
88 | TGTCGACA | 0.063
89 | CCGTAAAA | 0.374
90 | AGTACGGC | 0.299
91 | GGCGGGTA | -0.00895
92 | ACACGGGG | -0.0346
93 | AGACGATC | -0.0293
94 | AACGGTTC | 0.166
95 | CGGGTACG | 0.43
96 | AAACGGTA | 0.367
97 | CCATACTA | -0.101
98 | CGTATGCA | 0.377
99 | AGGGTAGG | -0.331
100 | GTTAACGA | 0.442

Row | Sequence | PBM E-score
101 | AGGTTAGC | -0.3
102 | ATCGCAAG | -0.255
103 | TGCTAGCA | -0.0249
104 | CTATCGAA | -0.056
105 | ACCGCTTC | -0.203
106 | AGTCGTTA | 0.317
107 | CCCGTTCC | 0.327
108 | CGTCGTGA | 0.127
109 | GTTTCACA | 0.00208
110 | CCGTTTCA | 0.159
111 | CCTCGTTC | 0.46
112 | GAAACGCA | -0.059
113 | TCAGCGGA | -0.0114
114 | AAATTTAA | 0.184
115 | CTTCGATC | 0.0841
116 | CCTGGGGC | -0.165
117 | CTTAGATA | -0.0328
118 | GTATAAAA | 0.348
119 | AGGGGCCA | -0.215
120 | AGCCGAAG | -0.185
121 | CCCTATAA | -0.00945
122 | CTTACGCA | 0.146
123 | CTAAGAGA | -0.0721
124 | AACTTTCC | -0.281
125 | GAAATATA | 0.127

Row | Sequence | PBM E-score
126 | CTTCGTTA | 0.345
127 | CACTCGTC | 0.0141
128 | CCGCATAA | 0.121
129 | CCTAAACG | 0.472
130 | CCCGTACA | 0.398
131 | TGTAAACA | -0.0818
132 | CACGTACC | 0.188
133 | ACTTTACG | 0.409
134 | ATTATACA | 0.0589
135 | GATGAAAA | 0.0354
136 | CTCGTTAA | 0.466
137 | GCGTATAA | 0.444
138 | AACGATGC | 0.352
139 | ATTAACGC | 0.143
140 | GGCCGTAA | 0.255
141 | AGGGAACA | -0.22
142 | ATAAGCGA | 0.347
143 | GCTCGTCC | -0.249
144 | AAGCTTCG | 0.145
145 | CGTATACC | 0.472
146 | CTAACGAC | 0.279
147 | ACTCTGGG | -0.181
148 | GTGTCGTA | 0.44
149 | ATAGTATC | 0.0546
150 | GAATACTA | 0.104

Row | Sequence | PBM E-score
151 | CATACGAG | 0.486
152 | AGTACAAA | -0.013
153 | AACGATCG | 0.383
154 | AGCTCGTA | 0.473
155 | ATGTTAGG | -0.00946
156 | ATACGGAA | 0.372
157 | CCTCAGCA | -0.21
158 | AGACGAAC | 0.29
159 | CTTTACGA | 0.471
160 | CGAAACGA | 0.447
161 | TCGAGAGA | 0.0401
162 | ACTGTAGG | -0.117
163 | ACACACTC | -0.042
164 | GACGTTCA | 0.0943
165 | GGTATACA | -0.0256
166 | TAGAACCA | -0.0454
167 | AAGTACGT | 0.154
168 | ATCGATCA | 0.0619
169 | CCGTATGC | 0.356
170 | GGTTGGGA | -0.0786
171 | GGTCGTCA | -0.0836
172 | ACACCGTA | 0.321
